Only some compounds are listed: those with a hit (about 1.6% of all), similar ones and a draw of the others.
KCNQ2 inh: KCNQ2 (rat) channel inhibition; B-score at 10 µM; O88943; 310,000 compounds, 1.1% hits; AID 2156; CHO-K1 KCNQ2, FluxOR thallium flux, 20 min; active compounds read low;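 active = fluorescence ratio B-score at most minus 3 library SDs, with starting brightness B-score within 2 library SDs, cut at about -5.5 in these data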
KCNQ2 pot: enhances the rat KCNQ2 potassium channel; O88943; CHO-K1 KCNQ2, FluxOR thallium flux fluorescence; active compounds read high; B-score at 10 µM; 310,000 compounds, 0.54% hits;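 active = fluorescence ratio B-score at least 3 SD of library B-scores, with initial fluorescence B-score within 3 of them, cut at about 5.3 in these data; same plate scores as AID 2156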;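 note: B-score of peak minus minimum over baseline fluorescence ratio after K+ and Tl+ stimulus; positive B-score means potentiation of KCNQ2 with more thallium influx and brighter signal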
Kir21 conf inh: confirmation of mouse Kir2.1 potassium channel inhibitors; shares compounds with KCNQ2 pot; Kir2.1-expressing cells, FluxOR thallium flux fluorescence; active compounds read low; Tl flux remaining, % of negative control (active compounds read low), % at 10 µM; 2,300 compounds, 41% hits; AID 2032;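 active = Primary-screen hit whose thallium flux fell at least 3 control SD below untreated wells in both duplicates, with normal baseline fluorescence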;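 note: 0% = blank wells without stimulus and 100% = stimulated no-compound controls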
Target sequence (P35561 whole entry, looked up): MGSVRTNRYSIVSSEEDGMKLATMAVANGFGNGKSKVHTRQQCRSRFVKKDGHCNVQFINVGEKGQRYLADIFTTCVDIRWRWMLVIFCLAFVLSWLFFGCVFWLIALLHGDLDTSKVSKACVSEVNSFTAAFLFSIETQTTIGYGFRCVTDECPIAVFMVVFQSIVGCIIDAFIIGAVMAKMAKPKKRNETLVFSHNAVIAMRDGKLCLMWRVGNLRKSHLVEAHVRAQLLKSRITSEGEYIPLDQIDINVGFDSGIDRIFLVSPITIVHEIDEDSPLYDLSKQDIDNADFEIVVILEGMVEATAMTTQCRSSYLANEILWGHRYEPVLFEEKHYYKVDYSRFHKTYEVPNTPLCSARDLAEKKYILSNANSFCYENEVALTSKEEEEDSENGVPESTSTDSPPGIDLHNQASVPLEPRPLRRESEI
HEK293 Tl flux: alters thallium flux in parental HEK293 cells, Kir2.1 counter-screen; FluxOR signal as % of negative control (100 = no effect), % at 10 µM; shares compounds with KCNQ2 pot; FluxOR thallium flux fluorescence; 0% = unstimulated blank wells; 2,300 compounds, 19% hits;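 active = dye signal at least 3 control SD above or below untreated wells in both duplicates, raw fluorescence within 3, either direction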;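 note: percent is based on the flux ratio of peak minus minimum fluorescence over baseline F0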
CHO-K1 ctr: alters thallium flux in parental CHO-K1 cells, KCNQ2 counter-screen. FluxOR thallium flux fluorescence; zero = vehicle mean+3SD, 100% = vehicle-minus-blank window. AID 2282. 1,200 compounds, 43% hits. shares compounds with KCNQ2 pot. activity increase over 3SD of controls, % at 10 µM;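 active = signal rise of at least 3 SD above the untreated control mean, in both duplicate wells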;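 note: counter screen of KCNQ2 potentiator hits so any rise reflects channel-independent effects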
KCNQ1 pot spec: selectivity of KCNQ2 potentiators: effect on human KCNQ1. shares compounds with KCNQ2 pot. CHO KCNQ1 stable, FluxOR thallium flux fluorescence; beyond 3SD, as % of vehicle-control signal. activation over 3SD threshold, % at 10 µM. 1,200 compounds, 28% hits;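 active = fluorescence ratio rise of at least 3 SD of vehicle wells above their mean, in both replicate wells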;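 note: 0% = vehicle mean plus 3 SD and 100% = vehicle minus unstimulated blank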
KCNQ2 pot confirm: rat KCNQ2 channel potentiator confirmation | 1,200 compounds, 68% hits | CHO-KCNQ2 cells, FluxOR thallium flux fluorescence | AID 2287 | potentiation, less the hit threshold, % at 10 µM | shares compounds with KCNQ2 pot;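 active = fluorescence ratio rising 3 SD or more over the vehicle control mean in both replicates, plus primary screen hit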;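 note: peak minus minimum thallium fluorescence divided by baseline after K/Tl stimulus; 0% = vehicle mean plus 3 SD and 100% = vehicle minus unstimulated blank difference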
Kir2-1 sel: selectivity of KCNQ2 potentiators: effect on mouse Kir2.1; shares compounds with KCNQ2 pot; HEK293 Kir2.1, FluxOR thallium flux fluorescence; activity over 3SD threshold, % at 10 µM; 1,200 compounds, 2% hits; AID 2345;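 active = fluorescence ratio rise of at least 3 SD above the vehicle-control mean, seen in both replicates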;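 note: 0% = vehicle mean plus 3 SD and 100% = vehicle minus no-stimulus blank window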
KCNQ2 W236L pot: KCNQ2 potentiators acting on retigabine-insensitive rat KCNQ2 W236L mutant. shares compounds with KCNQ2 pot. CHO KCNQ2-W236L, automated patch clamp current. current increase over 3SD of negative controls (%), active compounds read high, % at 25 µM. 940 compounds, 10% hits. AID 2558;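 active = current increase at least 3 SD of the untreated controls above them in both duplicate recordings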
The depositor's hits bear a star; i = inactive; . = no result shown.

SMILES	KCNQ2 inh	KCNQ2 pot	Kir21 conf inh	HEK293 Tl flux	others
O=C(c1ccncc1)N1N=C(C2CC2)CC1(O)C(F)(F)F (centres undefined)	i	6.5*	i	i	CHO-K1 ctr=56*;KCNQ1 pot spec=-9;KCNQ2 pot confirm=-21;Kir2-1 sel=-43
COc1ccc(C[C@H]2CN3C(=NC[C@@H]3C(C)C)N2C[C@H](C)NC(=O)c2ccc(C)c(Br)c2)cc1	i	.	55%*	i
Cc1ccc(C)c(CN2CCC(CNC(=O)Nc3cccc(Cl)c3C)CC2)c1	i	5.3*	i	i	CHO-K1 ctr=-1;KCNQ1 pot spec=-14;KCNQ2 pot confirm=0;Kir2-1 sel=-46;KCNQ2 W236L pot=i
O=C(CNS(=O)(=O)c1ccccc1)NCc1ccco1	i	.	.	.
COCCNC(=O)CN1C(=O)COc2ccc(S(=O)(=O)N3CC(C)CC(C)C3)cc21 (centres undefined)	i	0.43	.	.
CC1CCN(S(=O)(=O)c2ccc(NC(=O)c3ccco3)cc2)CC1	i	0.47	.	.
CN(Cc1ccccc1)C(=O)COC(=O)c1ccccc1NS(=O)(=O)c1cccc(N)c1	i	.	.	.
CCn1c(=O)c2cc(C(=O)N(C)c3ccc(OC)cc3OC)sc2c2ccccc21	i	.	.	.
S=C(NC1CCCCCC1)NC1CCCC1	i	0.57	.	.
O=C(Nc1ccc(N2CCOCC2)cc1N1CCOCC1)c1ncoc1-c1cccc(F)c1	i	.	.	.
CCCCn1c(-c2csc(CC)c2)n[nH]c1=S	i	1.9	.	.
C=CCn1c(SCC(=O)N(CCO)CCO)nc2sc3c(c2c1=O)CCC3	i	.	.	.
CC(NS(=O)(=O)c1ccc(Br)cc1)c1ccccc1 (centres undefined)	i	.	47%*	i
O=C(Nc1ccc(OCc2ccccc2)cc1)Nc1cccnc1	i	7.2*	i	i	CHO-K1 ctr=-25;KCNQ1 pot spec=64*;KCNQ2 pot confirm=11*;Kir2-1 sel=-31;KCNQ2 W236L pot=i
COc1cc(OC)c(NC(=O)N2CCOCC2)cc1Cl	i	.	.	.
COc1cccc(C(=O)NCc2ccco2)c1	i	8.9*	i	74%*	CHO-K1 ctr=-10;KCNQ1 pot spec=-12;KCNQ2 pot confirm=-31;Kir2-1 sel=-45
CCNc1nc(NC(C)CC)nc(ON=C(C)C)n1 (centres undefined)	i	2	.	.
Nn1c(SCC(=O)Nc2ccccc2F)nnc1-c1cccs1	i	0.4	.	.
Cc1ccccc1CN1[C@@H]2c3ccccc3C[C@@H]2OCCS1(=O)=O	i	1	.	.
Cc1cc([N+](=O)[O-])ccc1NC(=O)C(C)NC1CCCCC1 (centres undefined)	i	.	.	.
CCC(CCC(=O)NNC(=O)Cc1ccc([N+](=O)[O-])cc1)C(=O)O (centres undefined)	i	0.07	.	.
O=C(NC(=S)Nc1nc(-c2ccc([N+](=O)[O-])cc2)cs1)c1ccco1	i	10*	i	168%*	CHO-K1 ctr=-7;KCNQ1 pot spec=44*;KCNQ2 pot confirm=-7;Kir2-1 sel=-27
Fc1ccc(N2CCN(Cc3c[nH]c4ccccc34)CC2)cc1	i	0.09	19%*	i
COc1cccc(OCC(=O)O)c1	i	.	.	.
COCC(=O)NC(c1ccccc1)c1ccccc1	i	8*	i	i	CHO-K1 ctr=-19;KCNQ1 pot spec=-33;KCNQ2 pot confirm=-15;Kir2-1 sel=-36
SMILES	KCNQ2 inh	KCNQ2 pot	Kir21 conf inh	HEK293 Tl flux	others
COc1cccc(C(=O)NNC2=C(C(=O)C(F)(F)F)CCC2)c1	i	6.4*	i	i	CHO-K1 ctr=3.0*;KCNQ1 pot spec=-7;KCNQ2 pot confirm=21*;Kir2-1 sel=-28;KCNQ2 W236L pot=i
CCC(C)(C)n1nnnc1C(c1cc2cccc(C)c2[nH]c1=O)N1CCCC1 (centres undefined)	i	.	.	.
CCC(NC(=S)NCc1ccc(F)cc1)c1ccc(C(C)C)cc1 (centres undefined)	i	7.2*	i	i	CHO-K1 ctr=78*;KCNQ1 pot spec=-13;KCNQ2 pot confirm=21*;Kir2-1 sel=-29;KCNQ2 W236L pot=i
Cc1ccc2nc(NC(=O)c3ccco3)sc2c1	i	0.98	.	.
Cc1ccoc1C(=O)NCCNc1ccc(Cl)cc1[N+](=O)[O-]	i	0.62	.	.
CCOC(=O)c1ccc(S(=O)(=O)Nc2cc(C(=O)O)ccc2Cl)cc1	i	0.98	.	.
CC1CCc2c(sc(NC(=O)CCC(=O)O)c2C(=O)NC2CC2)C1 (centres undefined)	i	1.2	.	.
NS(=O)(=O)c1ccc(N=Nc2ccc(O)c3ncccc23)cc1	i	0.44	.	.
N#CC1=C(SCc2ccccc2)NC(=O)CC1c1ccccc1 (centres undefined)	i	.	41%*	i
COc1cc(C(=S)N2CCOCC2)ccc1OS(=O)(=O)c1ccccc1[N+](=O)[O-]	i	1.4	.	.
CCOC(=O)c1ccc(CC(=O)c2ccc(O)cc2O)o1	i	.	.	.
O=C(NC(=S)NCCC1=CCCCC1)c1ccco1	i	12*	i	229%*	CHO-K1 ctr=-9;KCNQ1 pot spec=-26;KCNQ2 pot confirm=34*;Kir2-1 sel=-40;KCNQ2 W236L pot=i
COc1ccc2nc(NNC(=O)c3cc(=O)c4ccccc4o3)sc2c1	i	13*	i	i	CHO-K1 ctr=-14;KCNQ1 pot spec=-8;KCNQ2 pot confirm=-24;Kir2-1 sel=-21
Cn1c(-c2ccccc2)cc(=O)c2ccccc21	i	.	.	.
O=C(NCCc1ccccc1)c1ccccc1Cl	i	.	.	.
COc1ccc(C(=O)N/N=C2\CCc3ccccc32)cc1OC	i	0.19	.	.
CC(=O)C1=C(C)NC(SCC(=O)c2ccc(C)cc2)=C(C#N)C1c1ccco1 (centres undefined)	i	12*	i	i	CHO-K1 ctr=-12;KCNQ1 pot spec=-20;KCNQ2 pot confirm=-22;Kir2-1 sel=-46
CC(C)C(CCNC1CCN(C)CC1)c1ccc(Cl)cc1 (centres undefined)	i	.	.	.
O=C(NC(=S)N1CCN(c2nc(-c3ccccc3)cs2)CC1)c1cncc(Br)c1	i	17*	i	247%*	CHO-K1 ctr=-11;KCNQ1 pot spec=-14;KCNQ2 pot confirm=18*;Kir2-1 sel=-26;KCNQ2 W236L pot=i
Cc1ccc(C(=O)NCCN2C3=NC[C@H](Cc4ccc(O)cc4)N3C[C@H]2Cc2ccc(O)cc2)cc1Br	i	0.05	.	.
O=C(CSc1ccc(-c2cccc([N+](=O)[O-])c2)nn1)N1CCCCC1	i	.	.	.
COC(=O)C1CN(C(=O)COc2ccccc2C)c2ccccc2O1 (centres undefined)	i	.	.	.
Cc1cc(NC(=O)CN(C)CCOc2ccccc2)ccc1Br	i	.	.	.
Cc1cc(NC(=O)CSCC(=O)OC(C)C(=O)c2cc(C)c(C)cc2C)no1 (centres undefined)	i	.	68%*	i
COc1cccc(N2CCN(C(=O)CN(c3cc(C)cc(C)c3)S(=O)(=O)c3c(C)noc3C)CC2)c1	i	.	.	.
Oc1ccc2ccccc2c1/C=N/c1nc2c(s1)CCCC2	i	.	.	.
O=C(NNC(=O)c1c(F)cccc1F)c1ccccc1-n1cccc1	i	0.99	.	.
CC(C)CCN(Cc1ccco1)S(=O)(=O)c1csc(C(N)=O)c1	i	.	58%*	i
CCN(Cc1ccccc1)Cc1nnnn1Cc1ccccc1	i	.	38%*	69%*
Cc1nc(N2CCN(C)CC2)c2c(C)c(C(=O)Nc3ccc(C)c(F)c3)sc2n1	i	.	64%*	i

Compound activity from PubChem BioAssay.
